Test results published in PubChem BioAssay (Tox21).
Results filed as inconclusive are left out. Calls of active or inactive are those of the source. Unless noted, calls follow the shape of the full dose curve.

Assays:
[1] = Nuclear factor erythroid 2-related factor 2/antioxidant responsive element (Nrf2/ARE) small molecule agonists: qHTS cell viability counter screen in human keratinocytes (AID 1919968; active = well fitted curve in the direction sought with a large enough effect in the repeat runs; an effect the other way counts as inactive or inconclusive; also: nearly all actives have a fitted effect of over 55% in size)
Summary of the method: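 Measured as CellTiter-Fluor fluorescence, this readout tracks cytotoxicity in the same wells as the ARE-luciferase screen. HaCaT reporter cells (1,500/well) received compounds after a 5 h pre-incubation and were exposed for 23 h.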

[2] = Nuclear factor erythroid 2-related factor 2/antioxidant responsive element (Nrf2/ARE) small molecule agonists: luciferase reporter gene qHTS assay in human keratinocytes (AID 1919969); also: nearly all actives have a fitted effect of over 35% in size; also: potency is read from the fitted curve at half-maximal effect
[3] = biological target: Gonadotropin-releasing hormone receptor (Homo sapiens) (UniProt P30968); assay: Human gonadotropin-releasing hormone receptor (GnRHR) small molecule agonists, calcium flux assay in GnRHR-HEK293 cells (AID 1920063); also: nearly all actives have a fitted effect of over 35% in size
Summary of the method: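 Fluorescence kinetics (480 nm excitation, 540 nm emission; 3 min, 1 s steps) report calcium mobilisation in human GnRHR-HEK293 cells in agonist mode. Dye incubation: 1 h, 37 C.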

[4] = biological target: KiSS-1 receptor (Homo sapiens) (UniProt Q969F8); assay: Human kisspeptin (KISS1R) small molecule agonists, calcium flux assay in KISS1R-HEK293 cells (AID 1920064; active = well fitted curve in the direction sought with a large enough effect in the repeat runs; an effect the other way counts as inactive or inconclusive)
Summary of the method: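 Measures KISS1R agonism through calcium-sensitive dye fluorescence in stably transfected HEK293 cells, read for 3 min after pin-tool compound delivery; 15-point titrations in triplicate.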

[5] = G protein-coupled receptor (GPCR) small molecule agonists, calcium flux assay: HEK293 wild type cell line counter screen (AID 1920065)
Summary of the method: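 Readout: fluorescence at 480 nm excitation/540 nm emission, sampled at 1 s intervals for 3 min. Cells had been cultured 18 h, then dye-loaded 1 h at 37 C before compound or ATP addition.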

[6] = p53 small molecule agonists, cell-based qHTS assay with human liver microsomes (AID 1963577);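 also: p53 response element beta-lactamase reporter cells with liver microsomes plus NADPH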
Summary of the method: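 HLM-supplemented p53RE-bla reporter assay: 16 h compound exposure at 37 C, microsomes and NADPH each 0.5 mg/mL final, read by fluorescence intensity.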

[7] = p53 small molecule agonists, cell-based qHTS assay with rat liver microsomes (AID 1963578)
Summary of the method: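 Quantitative HTS of the Tox21 10K library: p53RE-bla cells, rat liver microsomes plus NADPH at 0.5 mg/mL final each, 16 h at 37 C, beta-lactamase fluorescence detection.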

[8] = p53 small molecule agonists, cell-based qHTS assay with human liver microsomes: qHTS cell viability counter screen (AID 1963579); also: nearly all actives have a fitted effect of over 45% in size
Summary of the method: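 Viability of p53RE-bla cells is measured as CellTiter-Glo luminescence following a 16 h, 37 C incubation with compound, liver microsomes from human donors and NADPH.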

[9] = p53 small molecule agonists, cell-based qHTS assay with rat liver microsomes: qHTS cell viability counter screen (AID 1963580); also: nearly all actives have a fitted effect of over 45% in size
Summary of the method: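 Viability is assessed in parallel with the p53 reporter read: HCT-116 p53RE-bla cells receive compounds plus rat microsomes and NADPH (0.5 mg/mL final apiece), incubate 16 h at 37 C, and then CellTiter-Glo luminescence is recorded.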

[10] = p53 small molecule agonists, cell-based qHTS assay: qHTS cell viability counter screen (AID 1963581); also: nearly all actives have a fitted effect of over 45% in size
Summary of the method: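 In the same plates used for the p53 bla reporter, HCT-116 cells given compounds for 16 h at 37 C received CellTiter-Glo; luminescence was recorded 30 min later at room temperature.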

[11] = biological target: 5-hydroxytryptamine receptor 2A (Homo sapiens) (UniProt P28223); assay: 5-hydroxytryptamine receptor 2A (HTR2A) small molecule antagonists, cell-based qHTS assay (AID 1963586); also: nearly all actives have a fitted effect of over 45% in size
Summary of the method: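 Antagonist-mode intracellular calcium assay: DOI (4 nM) added after 5 min compound pre-incubation at room temperature to dye-loaded HTR2A-CHO cells. Fluorescence followed for 3 min, sampled every second.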

[12] = biological target: 5-hydroxytryptamine receptor 2A (Homo sapiens) (UniProt P28223); assay: 5-hydroxytryptamine receptor 2A (HTR2A) small molecule agonists, cell-based qHTS assay (AID 1963587); also: nearly all actives have a fitted effect of over 30% in size; also: potency is read from the fitted curve at half-maximal effect
Summary of the method: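 CHO cells stably expressing human HTR2A, plated 18 h, loaded with calcium dye 1 h at 37 C. Agonist mode: compounds added and intracellular calcium fluorescence recorded kinetically for 2 min at 1 sec intervals.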

[13] = biological target: Muscarinic acetylcholine receptor M1 (Homo sapiens) (UniProt P11229); assay: Cholinergic receptor muscarinic 1 (CHRM1) small molecule antagonists, cell-based qHTS assay (AID 1963588); also: nearly all actives have a fitted effect of over 40% in size
Summary of the method: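 CHRM1-CHO calcium-flux assay, antagonist mode. Cells were seeded 18 h, dye-loaded 1 h at 37 C and given compound for 5 min at RT, then acetylcholine was added at 50nM. FDSS fluorescence was read 3 min; 15 concentrations, three runs.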

[14] = biological target: Muscarinic acetylcholine receptor M1 (Homo sapiens) (UniProt P11229); assay: Cholinergic receptor muscarinic 1 (CHRM1) small molecule agonists, cell-based qHTS assay (AID 1963589); also: nearly all actives have a fitted effect of over 35% in size
Summary of the method: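 Each compound was tested at 15 concentrations across three independent runs on dye-loaded CHO cells stably expressing human CHRM1, reading intracellular calcium fluorescence kinetically at 1 sec intervals.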

[15] = cAMP Responsive Elements (CRE) small molecule agonists, cell-based qHTS assay (AID 1963590)
Summary of the method: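 Cell line: CRE-bla HEK 293T; medium DMEM/10% dialyzed FBS/0.1 mM NEAA/1 mM pyruvate/25 mM HEPES; 3 h compound exposure; beta-lactamase FRET readout after 2 h substrate loading at RT.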

[16] = cAMP Responsive Elements (CRE) small molecule antagonists, cell-based qHTS assay (AID 1963591; active = well fitted inhibition curve with a large enough effect in the signal ratio in the repeat runs, not every such curve was filed as active; the % refers to the signal ratio)
Summary of the method: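 Inhibition of NKH477-driven (0.25 uM final) CRE-beta-lactamase signal in HEK293T cells, 3 h compound exposure at 37 °C, detected by FRET substrate fluorescence.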

[17] = biological target: Beta-2 adrenergic receptor (Homo sapiens) (UniProt P07550); assay: Adrenergic beta2 receptor (ADRB2) small molecule antagonists, cell-based qHTS assay (AID 1963592); also: series mostly up to about 92 µM; nearly all actives have a fitted effect of over 50% in size
Summary of the method: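 Cells (CHO, stable ADRB2 overexpression) incubated 18-20hr at 37C; compounds added from DMSO; agonist mix (1nM isoproterenol, 100uM IBMX, 25uM Ro-20-1724) added; 0.5hr RT; d2-cAMP and anti-cAMP-cryptate added; 1hr RT; 665/615 nm read.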

[18] = biological target: D(2) dopamine receptor (Homo sapiens) (UniProt P14416); assay: Dopamine D2 receptor (DRD2) small molecule agonists, cell-based qHTS assay (AID 1963594); also: nearly all actives have a fitted effect of over 35% in size
Summary of the method: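 HEK293 cells stably expressing human DRD2, pre-treated with PDE inhibitor Ro20-1724 (0.1 mM final) and compound 10 min at room temperature, then stimulated with NKH477 (200nM […]) for 30 min. cAMP read by HTRF (665/620 nm).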

[19] = biological target: D(2) dopamine receptor (Homo sapiens) (UniProt P14416); assay: Dopamine D2 receptor (DRD2) small molecule antagonists, cell-based qHTS assay (AID 1963595; active = well fitted inhibition curve with a large enough effect in the signal ratio in the repeat runs, with a control signal flat; the % refers to the signal ratio)
Summary of the method: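 Cells were plated and grown for 24 h at 37 °C. Ro20-1724 (0.1 mM final) went in first, then compound for 10 min. NKH477 (200 nM) with quinpirole (12 nM) followed for 30 min at RT, then HTRF detection reagents for 1 h.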

[20] = p53 small molecule agonists, cell-based qHTS assay (AID 1963582; active = well fitted activation curve with a large enough effect in the signal ratio in the repeat runs, not every such curve was filed as active; the % refers to the signal ratio)
Summary of the method: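 Compounds are pin-transferred in DMSO onto p53RE-bla cells and incubated 16 h at 37 C. The B/G FRET beta-lactamase substrate is then applied for 2 h at RT and fluorescence recorded.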

Measured: Potency

Chain of 5-hydroxytryptamine receptor 2A (Homo sapiens) (P28223 whole entry, looked up): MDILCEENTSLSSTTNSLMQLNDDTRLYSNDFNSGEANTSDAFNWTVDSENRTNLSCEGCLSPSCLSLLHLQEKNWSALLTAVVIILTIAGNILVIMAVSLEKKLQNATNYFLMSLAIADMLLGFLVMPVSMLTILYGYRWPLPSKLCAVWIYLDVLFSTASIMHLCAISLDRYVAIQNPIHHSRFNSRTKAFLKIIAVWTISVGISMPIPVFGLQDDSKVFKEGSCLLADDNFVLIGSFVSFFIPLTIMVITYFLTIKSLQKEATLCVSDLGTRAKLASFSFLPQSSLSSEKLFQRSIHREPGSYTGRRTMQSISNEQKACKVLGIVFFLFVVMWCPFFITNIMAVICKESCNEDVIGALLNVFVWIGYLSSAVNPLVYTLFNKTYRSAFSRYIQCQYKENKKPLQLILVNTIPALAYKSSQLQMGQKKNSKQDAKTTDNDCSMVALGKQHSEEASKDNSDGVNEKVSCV
Chain of KiSS-1 receptor (Homo sapiens) (Q969F8 whole entry, looked up): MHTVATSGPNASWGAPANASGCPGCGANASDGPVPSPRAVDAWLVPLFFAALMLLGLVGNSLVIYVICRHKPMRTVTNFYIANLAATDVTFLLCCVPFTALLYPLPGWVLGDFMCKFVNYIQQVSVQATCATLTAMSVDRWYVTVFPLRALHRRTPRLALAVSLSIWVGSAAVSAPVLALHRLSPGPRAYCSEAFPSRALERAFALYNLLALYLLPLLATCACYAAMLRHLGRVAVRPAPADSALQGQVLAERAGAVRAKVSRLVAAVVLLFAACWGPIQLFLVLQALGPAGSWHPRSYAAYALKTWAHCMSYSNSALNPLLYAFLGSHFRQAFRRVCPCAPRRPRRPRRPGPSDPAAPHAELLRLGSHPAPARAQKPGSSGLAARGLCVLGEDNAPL
Chain of Muscarinic acetylcholine receptor M1 (Homo sapiens) (P11229 whole entry, looked up): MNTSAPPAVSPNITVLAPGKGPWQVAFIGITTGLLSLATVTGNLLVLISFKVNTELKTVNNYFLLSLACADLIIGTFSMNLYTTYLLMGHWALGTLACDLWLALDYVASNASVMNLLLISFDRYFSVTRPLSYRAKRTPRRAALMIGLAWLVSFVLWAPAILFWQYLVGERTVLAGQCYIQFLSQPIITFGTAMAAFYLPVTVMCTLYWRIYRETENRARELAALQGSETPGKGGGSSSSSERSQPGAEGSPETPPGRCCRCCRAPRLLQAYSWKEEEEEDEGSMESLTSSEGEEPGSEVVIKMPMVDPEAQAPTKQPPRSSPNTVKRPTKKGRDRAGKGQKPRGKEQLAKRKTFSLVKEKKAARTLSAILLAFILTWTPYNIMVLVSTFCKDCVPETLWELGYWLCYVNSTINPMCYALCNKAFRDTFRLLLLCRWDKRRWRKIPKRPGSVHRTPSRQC
Chain of Gonadotropin-releasing hormone receptor (Homo sapiens) (P30968 whole entry, looked up): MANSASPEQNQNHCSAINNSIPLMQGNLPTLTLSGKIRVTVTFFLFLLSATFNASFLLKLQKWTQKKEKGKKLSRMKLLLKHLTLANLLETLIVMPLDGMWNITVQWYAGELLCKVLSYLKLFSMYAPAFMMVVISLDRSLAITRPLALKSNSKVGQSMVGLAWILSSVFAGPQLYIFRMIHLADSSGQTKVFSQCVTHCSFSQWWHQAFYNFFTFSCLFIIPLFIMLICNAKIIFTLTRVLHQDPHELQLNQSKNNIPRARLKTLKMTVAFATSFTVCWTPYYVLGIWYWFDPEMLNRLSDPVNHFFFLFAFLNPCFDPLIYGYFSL
Chain of Beta-2 adrenergic receptor (Homo sapiens) (P07550 whole entry, looked up): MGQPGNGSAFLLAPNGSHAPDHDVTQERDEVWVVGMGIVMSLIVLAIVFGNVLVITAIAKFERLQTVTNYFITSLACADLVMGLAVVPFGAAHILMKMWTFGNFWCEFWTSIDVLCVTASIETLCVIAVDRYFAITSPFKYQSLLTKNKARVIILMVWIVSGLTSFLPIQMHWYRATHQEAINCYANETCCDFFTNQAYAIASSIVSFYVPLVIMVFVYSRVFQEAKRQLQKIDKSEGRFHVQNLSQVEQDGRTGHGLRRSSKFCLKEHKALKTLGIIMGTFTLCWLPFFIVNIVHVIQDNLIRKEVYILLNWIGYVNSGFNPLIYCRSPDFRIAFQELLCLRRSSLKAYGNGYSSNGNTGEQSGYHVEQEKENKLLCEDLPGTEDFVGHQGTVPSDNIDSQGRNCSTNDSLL
Chain of D(2) dopamine receptor (Homo sapiens) (P14416 whole entry, looked up): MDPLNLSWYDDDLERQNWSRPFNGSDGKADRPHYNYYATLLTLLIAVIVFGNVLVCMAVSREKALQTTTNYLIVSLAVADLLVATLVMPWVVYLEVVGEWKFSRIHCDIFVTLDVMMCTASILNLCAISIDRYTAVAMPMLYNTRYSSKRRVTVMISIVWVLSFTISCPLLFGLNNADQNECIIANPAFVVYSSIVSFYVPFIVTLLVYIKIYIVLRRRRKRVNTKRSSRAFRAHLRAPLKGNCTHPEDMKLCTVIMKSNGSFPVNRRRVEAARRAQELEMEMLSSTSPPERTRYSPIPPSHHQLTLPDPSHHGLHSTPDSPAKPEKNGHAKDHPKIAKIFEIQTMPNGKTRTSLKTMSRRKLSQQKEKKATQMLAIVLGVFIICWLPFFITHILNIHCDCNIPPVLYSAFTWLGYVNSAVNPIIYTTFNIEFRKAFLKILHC

CC(Cl)C(Cl)Cl (centres undefined)
not listed: [20]
inactive: all other assays above

CC(C)(C)c1cc(CCC(=O)NN)cc(C(C)(C)C)c1O
not listed: [19] | [20]
inactive: all other assays above

NCCCCCC(=O)O
not listed: [11] | [12] | [13] | [14] | [16]
inactive: all other assays above

O=C(O)CCNC(=O)c1ccccc1
not listed: [11] | [12] | [13] | [14] | [16]
inactive: all other assays above

CO[C@@H]1[C@H](OC(=O)/C=C/C=C/C=C/C=C/C(=O)O)CC[C@]2(CO2)[C@H]1[C@@]1(C)O[C@@H]1CC=C(C)C
active: [2] 61.1 µM
not listed: [16] | [20]
inactive: all other assays above

CCn1cc(C(=O)O)c(=O)c2cc(F)c(N3CCNCC3)nc21
not listed: [11] | [12] | [13] | [14] | [16] | [17] | [18]
inactive: all other assays above

CC(=O)O[C@@H]1C(=O)O[C@@H]2[C@H]1OC(=O)[C@@H]2OC(C)=O
active: [2] 29.8 µM | [12] 0.756 µM
not listed: [18] | [20]
inactive: all other assays above

Cn1c(=O)c2c(ncn2CC(O)CO)n(C)c1=O (centres undefined)
not listed: [11] | [12] | [13] | [14] | [16]
inactive: all other assays above

O=C(O)CCCCCCC(=O)O
not listed: [20]
inactive: all other assays above

CC(=O)[C@@]1(O)CC[C@H]2[C@@H]3C[C@H](C)C4=CC(=O)CC[C@]4(C)[C@H]3CC[C@@]21C
not listed: [11] | [12] | [13] | [14] | [15] | [16]
inactive: all other assays above

C=CS(=O)(=O)O
not listed: [19] | [20]
inactive: all other assays above

COc1cc(CNC(=O)CCCC/C=C/C(C)C)ccc1O
not listed: [11] | [12] | [13] | [14] | [16] | [18]
inactive: all other assays above

Cc1ccc2ccccc2n1
not listed: [20]
inactive: all other assays above

COc1ccc([C@@H]2Sc3ccccc3N(CCN(C)C)C(=O)[C@@H]2OC(C)=O)cc1
not listed: [11] | [12] | [13] | [14] | [15] | [16]
inactive: all other assays above

C[N+]1(C)[C@@H]2CC(OC(=O)[C@H](CO)c3ccccc3)C[C@H]1[C@@H]1O[C@@H]12 (some centres undefined)
not listed: [11] | [12] | [13] | [14] | [17]
inactive: all other assays above
